In PubChem BioAssay (NCI):
Compounds without any hit were thinned out: in the full panel of roughly 83,000, 20% have a hit.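 The endpoint reported here, percent growth, reads 100 for growth as untreated, 0 for no net growth and -100 for all cells dead.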 Values without a mark were called inactive. The source made the active and inactive calls. How the source made its calls: active means growth percent below 10; inactive means the rest.

What was measured:
Assay in all cases: NCI-60 one-dose screen, 48 h (100 = growth as untreated, 0 = no growth, -100 = all killed)
Conditions in all cases: 10 µM unless noted
[1] = system: SR leukemia
[2] = system: RPMI-8226 leukemia
[3] = system: OVCAR-8 ovarian
[4] = system: OVCAR-5 ovarian
[5] = system: OVCAR-4 ovarian
[6] = system: SK-OV-3 ovarian
[7] = system: IGROV1 ovarian
[8] = system: OVCAR-3 ovarian
[9] = system: HS 578T breast
[10] = system: NCI/ADR-RES ovarian
[11] = system: T-47D breast
[12] = system: BT-549 breast
[13] = system: SW-620 colon
[14] = system: MCF7 breast
[15] = system: HCT-116 colon
[16] = system: HCC-2998 colon
[17] = system: KM12 colon
[18] = system: MDA-MB-435 melanoma

Compound | growth [1] | growth [2] | growth [3] | growth [4] | growth [5] | growth [6] | growth [7] | growth [8] | growth [9] | growth [10] | growth [11] | growth [12] | growth [13] | growth [14] [%] | growth [15] | growth [16] | growth [17] | growth [18]
C=CCSc1n[nH]c(-c2cccs2)n1 | 91% | 103% | 102% | 98.2% | 107% | 110% | 15.8% | 115% | 101% | 102% | 94.8% | 99.5% | 102% | 101 | 98.6% | 117% | 111% | –
CC(C)(C)N1CCC1C(N)=O (stereo unspecified) | 115% | 87.5% | 102% | 48.7% | 104% | 104% | 265% | 105% | 111% | -4.51% (active) | 99.5% | – | 97.7% | 104 | 77.4% | 47% | 99.2% | 103%
CC(C)NCCCNC1=C(Cl)C(=O)c2ccccc2C1=O | -22.7% (active) | 68.4% | 56.9% | 138% | 84.1% | 107% | -51.3% (active) | 40.8% | 27.7% | 90.5% | 101% | 99.8% | -30.7% (active) | – | 70.7% | 59.7% | 87.2% | -66% (active)
Cc1csc(NC(c2ccccc2)c2c(C)nc3ccccn23)n1 (stereo unspecified) | 94.9% | 79.2% | 102% | 101% | 104% | 97.3% | 108% | 110% | 95.5% | 99% | 86.9% | 97% | 96.3% | 94.6 | 91% | 105% | 99.8% | –
Brc1ccc(-c2[nH]ncc2-c2c[nH]c3ccccc23)cc1 | 100% | 81.8% | 96.4% | 97.7% | 86.3% | 103% | 91.1% | 97.3% | 88.3% | 101% | 88.2% | 80.1% | 96.2% | 66.8 | 98.4% | 112% | 94.3% | –
O=C(Nc1ccncc1)C(=O)c1cn(S(=O)(=O)c2ccccc2F)c2ccccc12 | 16.4% | 9.83% (active) | 35.2% | 69.3% | 57.1% | 87.5% | 52% | -27.1% (active) | 12.1% | -17.7% (active) | 41.8% | 39.1% | 15.6% | 21.5 | 20.4% | 57.2% | 19.2% | –
Cc1ccc2nc(Cl)cc(=O)n2c1 | 97.8% | 96.1% | 117% | 94% | 117% | 102% | 123% | 135% | 93.7% | 117% | – | 102% | 108% | 107 | 105% | 121% | 107% | 106%
N#Cc1c(-c2ccccc2)cc(-c2ccccc2)n(CC(=O)NO)c1=O | 2.74% (active) | 23.2% | 67.7% | 69.3% | 50.6% | 107% | -61.4% (active) | 30% | 39.4% | 11.5% | 14.9% | 1.67% (active) | 59.8% | 21.9 | 40.7% | 86.5% | 41.2% | –
CCOC(=O)c1ccc2c(c1)nc(-c1ccc(OCc3ccccc3)c(OC)c1)n2-c1cc(C(C)(C)C)[nH]n1 | 68.9% | 68.8% | 99.7% | 88.9% | 76.4% | 91.2% | 83% | 81.8% | 82.2% | 89.1% | 65.5% | 98.6% | 98% | 63.1 | 62.8% | 91% | 69.3% | –
NC(=O)c1c(NC(=S)Nc2ccc(OC(F)(F)F)cc2)sc2c1CCC1(C2)OCCO1 | 92.1% | 93.2% | 99.7% | 91.9% | 95.3% | 89.9% | 96.3% | 109% | 79.5% | 98.9% | 86% | 93.8% | 92.9% | 90.1 | 98.2% | 102% | 94.6% | –
O=C(NNC(=O)N1c2ccccc2C=Cc2ccccc21)c1ccccc1 | 96.6% | 104% | 105% | 103% | 103% | 112% | 110% | 113% | 109% | 99.8% | 102% | – | 107% | 95.6 | 103% | 114% | 105% | 103%
N#Cc1c(-c2ccccc2)nc(SCC(=O)N2CCN(c3ccccc3)CC2)[nH]c1=O | 90.6% | 95.7% | 97.9% | 98.5% | 115% | 101% | 112% | 111% | 106% | 101% | 99.4% | 91.2% | 111% | – | 92.5% | 103% | 106% | 108%
Cn1c2ccc(Br)cc2c2c3c(c4c5ccccc5[nH]c4c21)C(=O)N(O)C3=O | 0.179% (active) | -29.5% (active) | -27.2% (active) | -6.8% (active) | 3.5% (active) | -84.2% (active) | -79.4% (active) | -86.2% (active) | 1.47% (active) | 26.3% | -24.1% (active) | -85.2% (active) | -12.2% (active) | – | -34.7% (active) | -87.4% (active) | -65.8% (active) | -59.3% (active)
COc1ccc(-c2nc(N3CCCC3=O)sc2Br)cc1OC | 88.9% | 109% | 103% | 99.2% | 98.2% | 115% | 113% | 111% | 100% | 104% | 89.2% | 93.2% | 102% | 96.9 | 97.4% | 108% | 92.7% | –
O=[N+]([O-])c1cccc(-c2nc3sccn3c2-c2ccnc(NCCCNS(=O)(=O)c3ccc(C(F)(F)F)cc3)n2)c1 | 37.5% | -4.61% (active) | 22.3% | 90.6% | 15.2% | 71.9% | 25.6% | 28.7% | 63.3% | 8.78% (active) | -1.61% (active) | 30.3% | 66.6% | – | 30.5% | 52.9% | 23.9% | 18.4%
COc1ccc(C(=O)N2NC(=O)/C(=C/c3ccc(F)cc3)N=C2c2ccccc2)cc1 | 51.5% | 70.3% | 97.4% | 95.9% | 109% | 103% | 99% | 105% | 101% | 81.3% | 95.6% | 83% | 69.3% | 96.6 | 81.2% | 97.4% | 85.5% | –
O=c1[nH]c2ccc(Br)cc2c2c1C(c1ccc(Cl)cc1)c1c(ncn3nc(-c4ccco4)nc13)O2 (stereo unspecified) | 62.3% | 58.4% | 79.3% | 73.6% | 67.5% | 59.8% | 44% | 81.7% | 35.6% | 88.2% | 60.9% | 76.9% | 73.6% | 68.7 | 67.5% | 86.6% | 94.5% | –
COc1cccc(-c2nc3sccn3c2-c2ccnc(NCCCNS(=O)(=O)c3ccc(F)cc3)c2)c1 | 45.2% | -25.1% (active) | 16% | 83.6% | 30.2% | 74.8% | 29.7% | 35.8% | 63.7% | 10.2% | -3.13% (active) | 13% | 41.7% | 31.8 | 25.5% | 61.5% | 21% | –
